# Results filed as inconclusive are left out. Calls of active or inactive are those of the source. The calls were made as follows: active = hit-call score of the fitted dose curve at least 0.9, where 1 is the maximum; inconclusive = response in the unintended direction; inactive = score below 0.9.
# How the values were obtained:
# [1] = molecular target: bovine Estrogen Receptor (ER), ESR1 (gene 407238) (UniProt P49884); experiment: NVS_NR_bER: NovaScreen (NVS) Nuclear Receptor Binding Assay for bovine Estrogen Receptor (ER) (AID 2283345);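 also: actives lower the bound radioligand count which means they displace the ER ligand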
# Sequence of bovine Estrogen Receptor (ER), ESR1 (gene 407238) (P49884 whole entry, looked up): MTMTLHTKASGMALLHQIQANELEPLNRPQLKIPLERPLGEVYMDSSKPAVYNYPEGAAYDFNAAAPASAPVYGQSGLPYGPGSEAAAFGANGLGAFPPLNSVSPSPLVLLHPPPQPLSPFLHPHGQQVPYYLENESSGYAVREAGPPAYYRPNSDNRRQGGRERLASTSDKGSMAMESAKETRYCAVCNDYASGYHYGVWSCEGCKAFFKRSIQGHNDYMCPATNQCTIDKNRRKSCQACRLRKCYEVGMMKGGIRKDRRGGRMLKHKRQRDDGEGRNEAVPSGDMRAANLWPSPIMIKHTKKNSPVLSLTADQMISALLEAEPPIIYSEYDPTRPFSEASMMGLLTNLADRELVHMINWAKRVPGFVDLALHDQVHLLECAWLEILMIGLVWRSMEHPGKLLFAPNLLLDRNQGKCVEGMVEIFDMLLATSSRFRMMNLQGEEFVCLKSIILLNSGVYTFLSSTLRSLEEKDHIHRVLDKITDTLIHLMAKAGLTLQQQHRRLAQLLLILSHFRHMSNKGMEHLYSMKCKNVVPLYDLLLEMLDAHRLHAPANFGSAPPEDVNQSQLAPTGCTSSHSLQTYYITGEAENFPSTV
# Procedure, shortened: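 Displacement of a radioligand from estrogen receptor in bovine uterine membrane preparations; scintillation signal taken at 18 hours, DMSO as baseline. Single-concentration duplicates (25 uM) preceded concentration-response follow-up of actives.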
# [2] = molecular target: chimpanzee Androgen Receptor (AR), AR (gene 747460) (UniProt O97775); experiment: NVS_NR_cAR: NovaScreen (NVS) Nuclear Receptor Binding Assay for chimpanzee Androgen Receptor (AR) (AID 2283346);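 also: radioligand displacement from AR measured by scintillation counting in a cell-free assay; a loss of bound radioligand signal versus DMSO counts as binding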
# Sequence of chimpanzee Androgen Receptor (AR), AR (gene 747460) (O97775 whole entry, looked up): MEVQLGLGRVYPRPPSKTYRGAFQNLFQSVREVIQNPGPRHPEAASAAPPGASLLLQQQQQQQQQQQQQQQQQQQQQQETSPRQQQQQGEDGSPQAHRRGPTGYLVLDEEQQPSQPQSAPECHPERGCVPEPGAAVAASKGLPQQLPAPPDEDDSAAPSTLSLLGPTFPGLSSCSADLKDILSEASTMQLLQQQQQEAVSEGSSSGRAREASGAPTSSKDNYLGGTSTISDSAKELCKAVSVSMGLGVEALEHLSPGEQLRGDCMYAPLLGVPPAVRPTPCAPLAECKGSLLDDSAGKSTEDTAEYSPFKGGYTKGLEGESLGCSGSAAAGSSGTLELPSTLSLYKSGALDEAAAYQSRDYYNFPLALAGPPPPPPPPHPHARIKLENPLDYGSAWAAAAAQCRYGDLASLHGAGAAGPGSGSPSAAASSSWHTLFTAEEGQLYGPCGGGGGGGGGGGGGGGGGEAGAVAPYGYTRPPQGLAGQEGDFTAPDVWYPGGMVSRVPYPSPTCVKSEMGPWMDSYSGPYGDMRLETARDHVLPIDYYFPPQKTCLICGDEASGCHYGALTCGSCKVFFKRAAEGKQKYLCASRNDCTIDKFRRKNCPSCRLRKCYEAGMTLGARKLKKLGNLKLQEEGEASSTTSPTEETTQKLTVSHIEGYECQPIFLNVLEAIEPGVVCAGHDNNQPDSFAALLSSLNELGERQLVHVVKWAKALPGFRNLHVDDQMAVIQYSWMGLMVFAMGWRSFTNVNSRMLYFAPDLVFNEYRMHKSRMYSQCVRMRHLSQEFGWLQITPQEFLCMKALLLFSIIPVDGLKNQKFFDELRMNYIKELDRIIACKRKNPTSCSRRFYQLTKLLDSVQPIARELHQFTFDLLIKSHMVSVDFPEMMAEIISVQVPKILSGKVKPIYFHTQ
# Procedure, shortened: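 Radioligand binding to chimpanzee AR expressed in Sf9/Sf21 cells, cell-free, measured 72 h after dosing by lysate-based scintillation counting. Loss of signal vs DMSO; initial duplicate screen at 25 uM, actives retested in concentration series.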
# [3] = molecular target: Estrogen receptor (Homo sapiens) (UniProt P03372); experiment: NVS_NR_hER: NovaScreen (NVS) Nuclear Receptor Binding Assay for human Estrogen Receptor (ER) (AID 2283348)
# Sequence of Estrogen receptor (Homo sapiens) (P03372 whole entry, looked up, the tested form may be a part): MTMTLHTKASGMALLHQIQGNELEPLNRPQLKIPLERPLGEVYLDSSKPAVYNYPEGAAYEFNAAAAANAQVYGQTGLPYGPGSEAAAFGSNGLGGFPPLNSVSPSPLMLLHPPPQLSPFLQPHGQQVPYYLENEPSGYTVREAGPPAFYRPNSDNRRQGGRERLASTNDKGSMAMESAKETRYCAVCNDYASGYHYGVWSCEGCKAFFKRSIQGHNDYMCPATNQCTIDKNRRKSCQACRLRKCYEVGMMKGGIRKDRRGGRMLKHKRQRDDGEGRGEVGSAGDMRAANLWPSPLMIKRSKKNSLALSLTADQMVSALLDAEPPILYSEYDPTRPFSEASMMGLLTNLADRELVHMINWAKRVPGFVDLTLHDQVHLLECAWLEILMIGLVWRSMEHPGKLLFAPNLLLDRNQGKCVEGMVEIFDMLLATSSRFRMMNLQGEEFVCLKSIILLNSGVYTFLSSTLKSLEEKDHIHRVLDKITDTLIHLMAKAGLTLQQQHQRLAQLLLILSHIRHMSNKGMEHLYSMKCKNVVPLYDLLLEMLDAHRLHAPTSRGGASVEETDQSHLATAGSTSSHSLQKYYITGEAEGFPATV
# Procedure, shortened: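 MCF7-derived receptor extract, radiolabelled ligand, competitive displacement. Read: scintillation counts at 18 h. DMSO = negative control/baseline. Primary 25 uM duplicate; follow-up concentration–response.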
# [4] = molecular target: Estrogen receptor (Homo sapiens) (UniProt P03372); experiment: OT_ER_ERaERa_1440: Odyssey Thera (OT) 24-hour HEK293T Protein-Complementation Assay for Estrogen Receptor-alpha/-alpha Homodimer (AID 2283349);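 also: hits raise fluorescence above DMSO for agonists and antagonists alike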
# Procedure, shortened: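 Cells (HEK293T) carrying the fragment-tagged ERα LBD (aa 310-547) pair are treated with chemical for 24 hours. Nuclear and/or cytoplasmic fluorescence is then quantified on a laser scanning cytometer. Activity is scored as signal gain against DMSO.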
# [5] = molecular target: Estrogen receptor (Homo sapiens) (UniProt P03372); experiment: OT_ER_ERaERa_0480: Odyssey Thera (OT) 8-hour HEK293T Protein-Complementation Assay for Estrogen Receptor-alpha/-alpha Homodimer (AID 2283351);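 also: rise in fluorescence from reassembled reporter fragments on ERα LBD homodimer in nucleus or whole cell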
# Procedure, shortened: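 Measures ERα LBD (aa 310-547) homodimer complementation in stably transfected HEK293T at 8 h post-dose, with fluorescence intensity quantified on a laser scanning cytometer relative to DMSO controls.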
# [6] = molecular target: Estrogen receptor (Homo sapiens) + Estrogen receptor beta (Homo sapiens) (UniProt P03372+Q92731); experiment: OT_ER_ERaERb_0480: Odyssey Thera (OT) 8-hour HEK293T Protein-Complementation Assay for Estrogen Receptor-alpha/-beta Heterodimer (AID 2283352)
# Sequence of Estrogen receptor (Homo sapiens) + Estrogen receptor beta (Homo sapiens) (P03372 whole entry, looked up, the tested form may be a part): as above
# Sequence of Estrogen receptor (Homo sapiens) + Estrogen receptor beta (Homo sapiens) (Q92731 whole entry, looked up, the tested form may be a part): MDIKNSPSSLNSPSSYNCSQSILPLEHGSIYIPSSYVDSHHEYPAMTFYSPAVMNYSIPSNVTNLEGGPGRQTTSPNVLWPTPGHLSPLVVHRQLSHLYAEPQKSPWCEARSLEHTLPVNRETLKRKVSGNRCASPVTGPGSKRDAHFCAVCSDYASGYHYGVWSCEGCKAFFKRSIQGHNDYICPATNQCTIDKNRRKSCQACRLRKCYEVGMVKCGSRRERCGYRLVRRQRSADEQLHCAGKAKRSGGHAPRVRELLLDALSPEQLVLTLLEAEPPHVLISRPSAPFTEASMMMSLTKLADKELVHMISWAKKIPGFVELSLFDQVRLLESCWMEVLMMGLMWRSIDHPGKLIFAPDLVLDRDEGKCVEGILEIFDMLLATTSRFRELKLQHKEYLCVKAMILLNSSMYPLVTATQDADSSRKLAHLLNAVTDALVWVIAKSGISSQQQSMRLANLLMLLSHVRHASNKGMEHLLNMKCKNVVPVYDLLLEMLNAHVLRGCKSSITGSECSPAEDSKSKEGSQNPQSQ
# Procedure, shortened: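 Fluorescence increase from reconstituted reporter fragments, quantified by laser scanning cytometer, reflects ER-alpha/ER-beta heterodimer formation in human HEK293T cells. Exposure 8 h; positive-direction fitting against DMSO vehicle.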
# [7] = NVS_IC_rCaBTZCHL: NovaScreen (NVS) Ion Channel Assay for Calcium Channel, Type L, Benzothiazepine Site (CaBTZCHL) (AID 2283337)
# Procedure, shortened: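 Benzothiazepine-site binding was assessed in a tissue-derived, cell-free rat cortical membrane system. After 1.5 h exposure, radioactivity retained on filters was quantified by scintillation; positive and negative controls accompanied every plate.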
# NCBI gene 100848466 = experiment: NVS_NR_bPR: NovaScreen (NVS) Nuclear Receptor Binding Assay for bovine Progextron Receptor (PR) (AID 2283343);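 also: actives lower bound radioligand signal below DMSO meaning displacement of the label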
# Procedure, shortened: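 Scintillation counts of bound radioligand were read 18 hours after chemical addition to membranes extracted from bovine uterus. Displacement was scored as loss of signal relative to DMSO controls. Screening began at 25 uM in duplicate.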
# [8] = molecular target: human Constitutive Androstane Receptor (CAR), NR1I3 (gene 9970) (UniProt Q14994); experiment: NVS_NR_hCAR_Antagonist: NovaScreen (NVS) Nuclear Receptor Binding Assay for human Constitutive Androstane Receptor Antagonism (CAR) (AID 2283344)
# Sequence of human Constitutive Androstane Receptor (CAR), NR1I3 (gene 9970) (Q14994 whole entry, looked up): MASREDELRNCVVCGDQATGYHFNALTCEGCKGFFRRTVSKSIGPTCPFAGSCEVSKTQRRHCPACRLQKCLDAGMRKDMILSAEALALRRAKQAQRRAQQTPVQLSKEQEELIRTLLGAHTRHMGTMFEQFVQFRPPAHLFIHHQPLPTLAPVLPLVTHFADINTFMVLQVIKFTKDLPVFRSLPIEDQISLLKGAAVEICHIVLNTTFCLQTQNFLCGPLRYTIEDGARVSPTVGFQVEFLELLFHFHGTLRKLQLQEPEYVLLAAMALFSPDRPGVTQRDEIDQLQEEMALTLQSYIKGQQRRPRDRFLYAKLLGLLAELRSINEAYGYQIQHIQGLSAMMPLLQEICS
# Procedure, shortened: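 Single 25 uM duplicate primary screen, with concentration-series follow-up on actives. Cell-free binding format run in antagonist mode, TR-FRET signal taken 1 h post-dose; activity is signal loss relative to DMSO.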
# [9] = molecular target: Androgen Receptor/SRC-1 Co-activator, AR (gene 367) (UniProt P10275); experiment: OT_AR_ARSRC1_0960: Odyssey Thera (OT) 16-hour HEK293T Protein-Complementation Assay for Androgen Receptor/SRC-1 Co-activator (AID 2283353);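 also: actives raise the signal above DMSO so potency reflects increased AR and SRC-1 complex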
# Sequence of Androgen Receptor/SRC-1 Co-activator, AR (gene 367) (P10275 whole entry, looked up, the tested form may be a part): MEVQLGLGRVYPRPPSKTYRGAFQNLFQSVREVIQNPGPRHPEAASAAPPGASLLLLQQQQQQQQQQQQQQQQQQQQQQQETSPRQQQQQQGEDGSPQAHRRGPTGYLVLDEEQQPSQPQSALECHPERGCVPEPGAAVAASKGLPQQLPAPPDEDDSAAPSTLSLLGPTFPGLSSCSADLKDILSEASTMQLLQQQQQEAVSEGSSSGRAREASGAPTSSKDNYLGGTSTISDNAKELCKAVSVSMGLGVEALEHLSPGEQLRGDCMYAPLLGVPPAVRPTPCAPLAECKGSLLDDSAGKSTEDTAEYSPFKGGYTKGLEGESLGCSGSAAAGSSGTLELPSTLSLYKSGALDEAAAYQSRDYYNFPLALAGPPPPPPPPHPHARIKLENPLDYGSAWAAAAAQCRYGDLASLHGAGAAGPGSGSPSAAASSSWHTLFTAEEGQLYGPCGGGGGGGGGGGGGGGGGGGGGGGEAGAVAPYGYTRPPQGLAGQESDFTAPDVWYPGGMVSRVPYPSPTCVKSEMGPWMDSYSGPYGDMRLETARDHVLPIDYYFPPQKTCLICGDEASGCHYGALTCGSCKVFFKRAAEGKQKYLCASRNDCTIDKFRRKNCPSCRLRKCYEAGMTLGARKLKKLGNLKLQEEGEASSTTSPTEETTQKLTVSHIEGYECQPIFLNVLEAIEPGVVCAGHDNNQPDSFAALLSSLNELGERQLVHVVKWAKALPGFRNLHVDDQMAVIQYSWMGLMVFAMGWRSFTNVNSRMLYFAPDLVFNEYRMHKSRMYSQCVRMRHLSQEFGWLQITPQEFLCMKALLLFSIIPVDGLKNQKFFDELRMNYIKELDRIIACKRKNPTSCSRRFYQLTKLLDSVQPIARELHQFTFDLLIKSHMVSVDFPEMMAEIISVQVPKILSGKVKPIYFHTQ
# Procedure, shortened: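 Sixteen-hour cell assay: Venus halves fused to AR and SRC-1 in HEK293T report binding. Images at 488/635 nm give an N/C ratio in the 488 nm channel over ≥400 cells, analysed as signal increase over DMSO.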
compound,measurement,setting,value
CC(=O)CC(=O)N(C)C,outcome,[1],inactive
same,outcome,[2],inactive
same,outcome,[3],inactive
same,outcome,[4],inactive
same,outcome,[5],inactive
same,outcome,[6],inactive
CCCCCCCCOC(=O)c1ccc(O)cc1,outcome,[1],inactive
same,AC50,[3],2.7 µM (active)
same,AC50,[4],32.8 µM (active)
same,AC50,[5],20.9 µM (active)
same,AC50,[6],10.1 µM (active)
CCCCCCCCCOS(=O)(=O)O,outcome,[1],inactive
same,AC50,[3],11.1 µM (active)
same,outcome,[4],inactive
same,outcome,[5],inactive
same,outcome,[6],inactive
Cc1cccc(O)c1,outcome,[1],inactive
same,outcome,[3],inactive
same,outcome,[4],inactive
same,outcome,[5],inactive
same,outcome,[6],inactive
CCCc1ccc(O)cc1,outcome,[2],inactive
same,outcome,[3],inactive
same,outcome,[4],inactive
same,AC50,[5],63.7 µM (active)
same,AC50,[6],45.2 µM (active)
Cc1ccc(C(C)(C)O)cc1,outcome,[7],inactive
CCC(=O)OC(C)(C)C1CC=C(C)CC1 (configuration not stated),outcome,[1],inactive
same,outcome,[3],inactive
same,outcome,[4],inactive
same,outcome,[5],inactive
same,outcome,[6],inactive
CC1(C)CC(=O)CC(C)(C)N1,outcome,[1],inactive
same,outcome,[2],inactive
CC/C=C\CCCCCCCCCCOC(C)=O,outcome,[1],inactive
CC(C)(C)c1ccc(S)cc1,AC50,[1],0.551 µM (active)
same,AC50,[3],0.283 µM (active)
same,outcome,[4],inactive
same,outcome,[5],inactive
CC(C)CCCC(C)(C)O,outcome,[2],inactive
same,outcome,[4],inactive
same,outcome,[5],inactive
CC(=O)C1C(=O)C=C(C)OC1=O (configuration not stated),outcome,[1],inactive
same,outcome,[3],inactive
same,outcome,[4],inactive
same,outcome,[5],inactive
same,outcome,[6],inactive
O=c1cc(-c2ccc(O)cc2)oc2cc(O)cc(O)c12,AC50,[2],12.9 µM (active)
CN(C)CCC=C1c2ccccc2CCc2ccccc21,outcome,[1],inactive
same,outcome,[3],inactive
C[C@]12CC[C@@H]3c4ccc(O)cc4CC[C@H]3[C@@H]1CC[C@@H]2O,AC50,NCBI gene 100848466,0.00898 µM (active)
same,outcome,[8],inactive
CC/C=C\CCOC(C)OCC (configuration not stated),outcome,[1],inactive
same,outcome,[3],inactive
CCOCC(C)O (configuration not stated),outcome,[1],inactive
same,outcome,[3],inactive
same,outcome,[4],inactive
same,outcome,[6],inactive
O=C(Nc1cccc(Cl)c1)OCC#CCCl,outcome,[1],inactive
same,outcome,[3],inactive
C[C@H](CCC(=O)O)[C@H]1CC[C@H]2[C@@H]3CC[C@@H]4C[C@H](O)CC[C@]4(C)[C@H]3CC[C@]12C,outcome,[1],inactive
N#CCCCC(C#N)CCC#N (configuration not stated),outcome,[2],inactive
C=CCOCC(O)CO (configuration not stated),AC50,[2],1.33 µM (active)
O=S1(=O)CC(Cl)(Cl)C(Cl)(Cl)C1,outcome,[1],inactive
same,AC50,[3],18.5 µM (active)
[O-]/[N+](=N\O)c1ccccc1,outcome,[2],inactive
same,outcome,[4],inactive
same,outcome,[5],inactive
COc1ccccc1O,outcome,[1],inactive
same,outcome,[3],inactive
same,outcome,[4],inactive
same,outcome,[5],inactive
CC(=O)OC(C)(C)C1CC=C(C)CC1 (configuration not stated),outcome,[7],inactive
same,outcome,[1],inactive
same,outcome,[4],inactive
same,outcome,[5],inactive
OC[C@@H](O)[C@H](O)[C@@H](O)[C@@H](O)CO,outcome,[2],inactive
same,outcome,[4],inactive
same,outcome,[5],inactive
CC(O)CN (configuration not stated),outcome,[1],inactive
same,outcome,[3],inactive
same,outcome,[4],inactive
same,outcome,[5],inactive
same,outcome,[6],inactive
CCC(C)(C)C1CCC(=O)CC1,AC50,[1],4.52 µM (active)
same,AC50,[3],0.983 µM (active)
same,outcome,[4],inactive
same,outcome,[5],inactive
same,outcome,[9],inactive
CCCC[N+](C)(CCCC)CCCC,outcome,[4],inactive
same,outcome,[5],inactive
CC(O)CNCC(C)O (configuration not stated),AC50,[4],18 µM (active)
same,outcome,[5],inactive
NCCN1CCNCC1,outcome,[4],inactive
same,outcome,[5],inactive
C=C(C)C(=O)OCCC(C)OC(=O)C(=C)C (configuration not stated),outcome,[4],inactive
same,outcome,[5],inactive
CC(=O)Oc1c(C)c(C)c2c(c1C)CC[C@@](C)(CCC[C@H](C)CCC[C@H](C)CCCC(C)C)O2,outcome,[4],inactive
same,outcome,[5],inactive
CCCCCCCCCCO[C@@H]1O[C@H](CO)[C@@H](O)[C@H](O)[C@H]1O,outcome,[2],inactive
same,outcome,[4],inactive
same,outcome,[5],inactive
CCCCCCC(C)O (configuration not stated),AC50,[3],43.2 µM (active)
same,outcome,[4],inactive
same,outcome,[5],inactive
same,outcome,[6],inactive
CC1=CCC(=C(C)C)CC1,outcome,[4],inactive
same,outcome,[5],inactive
C1=COCCC1,outcome,[4],inactive
same,outcome,[5],inactive
O=C(O)CS,outcome,[4],inactive
same,outcome,[5],inactive
CCCCOCCOCCOCCO,outcome,[4],inactive
same,outcome,[5],inactive
CCCCCCCCOC(C)=O,outcome,[4],inactive
same,outcome,[5],inactive
c1ccc(OCCOc2ccccc2)cc1,outcome,[3],inactive
same,outcome,[4],inactive
same,outcome,[5],inactive
same,outcome,[6],inactive
CCCCC/C=C\C=C\C(=O)OCC,AC50,[3],42.7 µM (active)
same,outcome,[4],inactive
same,outcome,[5],inactive
same,outcome,[6],inactive
NC(=O)c1cccnc1,outcome,[4],inactive
same,outcome,[5],inactive
CC(=O)OC/C=C(C)/C=C/C=C(C)/C=C/C1=C(C)CCCC1(C)C,outcome,[4],inactive
same,outcome,[5],inactive
CC(C)(C)C1CCC(O)CC1 (configuration not stated),outcome,[4],inactive
same,outcome,[5],inactive
same,outcome,[6],inactive
O=C(O)c1cc2ccccc2cc1O,outcome,[3],inactive
CCC(C)C1CCCCC1=O (configuration not stated),outcome,[4],inactive
same,outcome,[5],inactive
Cc1cccc(C)c1,outcome,[4],inactive
same,outcome,[5],inactive
CN(C)c1ccc(C=O)cc1,outcome,[3],inactive
O=C(O)c1ccccc1O,outcome,[4],inactive
same,outcome,[5],inactive
NNC(=O)OCc1ccccc1,outcome,[3],inactive
CCCCCCCC(=O)N(C)C,outcome,[4],inactive
same,outcome,[5],inactive
COc1ccc(OC)cc1,outcome,[4],inactive
same,outcome,[5],inactive
Nc1cc([N+](=O)[O-])ccc1C(=O)O,outcome,[3],inactive
COC(=O)C(C)Oc1ccc(Oc2ncc(C(F)(F)F)cc2Cl)cc1 (configuration not stated),outcome,[4],inactive
same,outcome,[5],inactive
CCCC1CCC(=O)CC1,outcome,[4],inactive
same,outcome,[5],inactive
same,outcome,[6],inactive
CCCCCCCCCCCCN1CCOCC1,outcome,[4],inactive
same,outcome,[5],inactive
same,AC50,[6],50 µM (active)
CC1=CCC(C(C)C)=CC1,outcome,[4],inactive
same,outcome,[5],inactive
O=C(O)C1=NN(c2ccc(S(=O)(=O)O)cc2)C(=O)C1,outcome,[4],inactive
same,outcome,[5],inactive

# Reference: PubChem BioAssay (EPA / NIEHS)
